Experimental data from PubChem BioAssay (NCATS).
Results filed as inconclusive are left out. The source made the active and inactive calls. Unless noted, the call rests on the fitted dose curve; in most records, active means well fitted curve in the direction sought with a large enough effect; inconclusive means small, poorly fitted or top-dose-only effect, or another doubt; inactive means no such curve, though single readings can be large; an effect the other way counts as inactive or inconclusive.

What was measured:
[1] = Cell Viability - LYMP2-006 (AID 978); further: series mostly up to about 92 µM; on the % scale 0 is the no-effect control and ±100 the full control effect; nearly all actives have a fitted effect of over 60% in size
Method in brief: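 Cells are seeded at 2500 per well and rested 5 hr at 37 C. Compounds are added across a concentration series for 24 hr at 37 C, after which ATP is quantified by luciferase luminescence.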

[2] = Cell Viability - LYMP2-007 (AID 979);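 further: cells exposed to compound for 24 h before reading; 0% = DMSO only and the negative end = 92 µM tetraoctylammonium bromide; nearly all actives have a fitted effect of over 60% in size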
Method in brief: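 AC50 values come from Hill-equation fits of luminescent intracellular ATP (CellTiter-Glo, 30 min, room temperature) following 24 h compound exposure at 37 C. Cells: LYMP2-007 lymphoblastoid line, 2500 per well, in complete culture medium.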

[3] = Cell Viability - LYMP2-008 (AID 980); further: on the % scale 0 is the no-effect control and ±100 the full control effect; nearly all actives have a fitted effect of over 60% in size
Method in brief: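 Cytotoxicity determined from ATP-dependent luciferase luminescence (CellTiter-Glo) following 24 h compound exposure of human lymphoblastoid LYMP2-008 cells at 37 C. Concentration-response data fitted to the Hill equation to give AC50.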

[4] = Cell Viability - LYMP2-010 (AID 981); further: on the % scale 0 is the no-effect control and ±100 the full control effect; nearly all actives have a fitted effect of over 55% in size
Method in brief: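 CellTiter-Glo ATP luminescence measured cytotoxicity after 24 h compound exposure at 37 C. LYMP2-010 cells were seeded at 2500/well, with tetraoctylammonium bromide as control; concentration-response curves gave AC50 values by the Hill equation.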

[5] = Cell Viability - LYMP2-012 (AID 982);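 further: cellular ATP by luciferase luminescence where a drop means cytotoxicity; cells exposed to compound for one day before reading; 0% = DMSO only and full loss = 92 µM tetraoctylammonium bromide; nearly all actives have a fitted effect of over 55% in size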
[6] = Cell Viability - LYMP2-016 (AID 984); further: on the % scale 0 is the no-effect control and ±100 the full control effect; nearly all actives have a fitted effect of over 55% in size
Method in brief: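 Cells were seeded at 2500 per well and rested 5 hr before a 24 hr compound exposure at 37 C. Viability was then gauged as cellular ATP by luciferase luminescence, with AC50 values fitted to the Hill equation.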

[7] = Cell Viability - LYMP2-018 (AID 985);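 further: plate controls were DMSO only for no effect and tetraoctylammonium bromide at 92 µM for full effect; nearly all actives have a fitted effect of over 50% in size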
Method in brief: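 Viability read as CellTiter-Glo luminescence (cellular ATP) after 24 hr compound exposure at 37 C of 2500 LYMP2-018 lymphoblastoid cells/well, pre-plated 5 hr. Hill-equation modelling gave AC50.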

[8] = Cell Viability - LYMP2-022 (AID 987);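 further: 0% = DMSO alone and full effect = tetraoctylammonium bromide at 92 µM; nearly all actives have a fitted effect of over 55% in size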
Method in brief: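 Cytotoxicity read as decreased cellular ATP (CellTiter-Glo luminescence, 30 min room temperature) after 24 hours compound exposure of 2500 lymphoblastoid LYMP2-022 cells/well at 37 C. Concentration-response data fitted with standard Hill equation for AC50.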

[9] = Cell Viability - LYMP2-024 (AID 988);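 further: plate controls were DMSO only for no effect and 92 µM tetraoctylammonium bromide for full effect; nearly all actives have a fitted effect of over 60% in size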
Method in brief: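 Cytotoxicity was taken as a decrease in ATP (CellTiter-Glo luminescence) after 24 hr compound exposure at 37 C of LYMP2-024 lymphoblastoid cells, 2500 cells/well. Concentration-response data were fitted to the Hill equation to give AC50.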

[10] = Cell Viability - LYMP1-002 - Assay at 40 hr (AID 994)
Method in brief: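 Cytotoxicity was read as loss of cellular ATP (CellTiter-Glo luminescence) after 40 hr compound exposure at 37 C of 2500 LYMP1-002 lymphoblastoid cells per well. Concentration-response data were fitted with the standard Hill equation to give AC50.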

[11] = qHTS Assay for Identification of Small Molecule Inducers of Hypoxia Response (AID 2120; active means well fitted curve in the direction sought with a large enough effect in the signal ratio, with a control signal flat, not every such curve was filed as active; the % refers to the signal ratio; further: 0% is about no effect)
Method in brief: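 Reporter induction read as the CCF4 blue/green (460nm/530nm) emission ratio after 2.5 h dye loading at room temperature. ME-180 HRE-beta-lactamase cells received titrated compounds for 17 h at 37 degrees Celsius; AC50 values derived.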

[12] = target: Estrogen receptor (Homo sapiens) (UniProt P03372); assay: qHTS assay for small molecule antagonists of estrogen receptor alpha signaling (AID 588513; active means well fitted curve in the direction sought with a large enough effect in the signal ratio, with a control signal flat, not every such curve was filed as active; the % refers to the signal ratio; further: on the % scale 0 is the no-effect control and ±100 the full control effect)
Method in brief: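 Fluorescence from CCF4 substrate after 2 h at room temperature gave reporter activity; cells had been exposed to compound and 0.5nM 17-beta-estradiol for 18 h at 37 C. Hill-equation fitting yielded IC50 and maximal response.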

[13] = target: Estrogen receptor (Homo sapiens) (UniProt P03372); assay: qHTS assay for small molecule agonists of estrogen receptor alpha signaling (AID 588514; calls by dose curve;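 further: 0% = vehicle only and 100% = reference agonist; nearly all actives have a fitted effect of over 70% in size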)
Method in brief: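 EC50 and efficacy came from Hill fits of beta-lactamase reporter signal (CCF4 dye, 2 h at room temperature) scaled between DMSO and 20 nM 17-beta-estradiol. Agonist mode: HEK293 ER-alpha-UAS-bla cells in charcoal/dextran-stripped serum medium, 18 h compound exposure at 37 C.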

[14] = target: Bile acid receptor (Homo sapiens) (UniProt Q96RI1); assay: qHTS assay for small molecule antagonists of farnesoid X receptor signaling (AID 588526; calls by dose curve; further: on the % scale 0 is the no-effect control and ±100 the full control effect)
Method in brief: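 Antagonist mode: titrated compounds tested against chenodeoxycholic acid stimulation (normalized to 50 uM CDCA and DMSO) in GeneBLAzer HEK293T cells for 16 h. Beta-lactamase read by CCF4 fluorescence; IC50 from Hill fits.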

[15] = target: Peroxisome proliferator-activated receptor gamma (Homo sapiens) (UniProt P37231); assay: qHTS assay for small molecule agonists of peroxisome proliferator-activated receptor gamma signaling (AID 588536; active means well fitted curve in the direction sought with a large enough effect in the signal ratio, with a control signal flat, not every such curve was filed as active; the % refers to the signal ratio;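 further: 0% = DMSO basal wells and 100% = rosiglitazone at 2 µM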)
Method in brief: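 Beta-lactamase reporter read-out: CCF4 fluorescence (ex 405, em 460/530 nm) after 2 h at RT. HEK293 GeneBLAzer cells were treated for 16 h at 37 C. Hill fits gave EC50 and efficacy versus 2 uM rosiglitazone (100%) and DMSO (0%).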

[16] = target: Vitamin D3 receptor (Homo sapiens) (UniProt P11473); assay: qHTS assay for small molecule antagonists of vitamin D receptor signaling (AID 588541; calls by dose curve;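 further: receptor activated by calcitriol during compound treatment; series mostly up to about 77 µM; on the % scale 0 is the no-effect control and ±100 the full control effect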)
Method in brief: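 VDR-UAS-bla HEK293T cells in 2% charcoal-stripped FBS were stimulated with 1-alpha,25-dihydroxyvitamin D3 (3 nM final) plus compound for 16 h at 37 C. The beta-lactamase CCF4 readout was normalized to 50 nM agonist and DMSO, and Hill fits gave IC50.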

[17] = target: Vitamin D3 receptor (Homo sapiens) (UniProt P11473); assay: qHTS assay for small molecule agonists of vitamin D receptor signaling (AID 588543; calls by dose curve;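 further: 0% = DMSO basal and 100% = reference agonist control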)
Method in brief: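 Reporter cells (HEK293T, VDR-UAS-bla) were seeded in medium with 2% charcoal-stripped serum and incubated 5 h, then compounds in concentration series were added for 16 h at 37 °C. Stimulation was scaled between DMSO basal and 50 nM 1α,25-dihydroxyvitamin D3.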

[18] = target: Thyroid hormone receptor beta (Homo sapiens) (UniProt P10828); assay: qHTS assay for small molecule agonists of thyroid hormone receptor beta signaling (AID 588545; calls by dose curve;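 further: 0% = DMSO only and 100% = 10 nM T3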)
Method in brief: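 Beta-lactamase reporter activity under TR response element control is measured in HEK 293 cells after 18 hrs compound exposure. Signal is ratiometric CCF4 fluorescence, 460/530 nm.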

[19] = qHTS assay for small molecule antagonists of retinoid X receptor alpha signaling (AID 588546; active means well fitted inhibition curve with a large enough effect in the signal ratio, with a control signal flat, not every such curve was filed as active; the % refers to the signal ratio;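 further: cells stimulated with 9-cis-retinoic acid as agonist; on the % scale 0 is the no-effect control and ±100 the full control effect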); details: HEK293T RXRa-UAS-bla, beta-lactamase ratio, antagonist mode; measured here: W530 green channel, cytotoxicity proxy
Method in brief: (§1)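 Beta-lactamase reporter inhibition, read as CCF4 fluorescence ratio (ex 405, em 460/530 nm) after 2 h at RT. HEK293T UAS-bla cells, 2500/well, were stimulated with 9-cis-RA at 500 or 100 nM final alongside test compound for 18 h at 37 C.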

[20] = target: Retinoic acid receptor RXR-alpha (Homo sapiens) (UniProt P19793); assay: as above; details: HEK293T RXRa-UAS-bla, beta-lactamase ratio, antagonist mode
Method in brief: as §1

[21] = target: Thyroid hormone receptor beta (Homo sapiens) (UniProt P10828); assay: qHTS assay for small molecule antagonists of thyroid hormone receptor beta signaling (AID 588547; active means well fitted inhibition curve with a large enough effect in the signal ratio, with a control signal flat, not every such curve was filed as active; the % refers to the signal ratio); details: TR-UAS-bla HEK293, beta-lactamase ratio, antagonist mode, 18 h
Method in brief: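 TR-UAS-bla GripTite HEK293 cells in 2% charcoal/dextran FBS medium; compounds 0.59 nM to 92 uM with T3 at 0.4nM final, 18 h at 37 C. Beta-lactamase read by CCF4 fluorescence (460/530 nm); Hill fits gave IC50 and efficacy.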

[22] = target: Voltage-gated inwardly rectifying potassium channel KCNH2 (Homo sapiens) (UniProt Q12809); assay: qHTS Assay for Small Molecule Inhibitors of the Human hERG Channel Activity (AID 588834);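 further: top concentration of the series differs between compounds; on the % scale 0 is the no-effect control and ±100 the full control effect; lower thallium flux fluorescence means stronger hERG block; nearly all actives have a fitted effect of over 50% in size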
Method in brief: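 Step 1: BacMam hERG transduction of U2OS, 4 hrs RT. Step 2: overnight 37 °C, plate 2000 cells/well, 4 hr. Step 3: FluxOR load, compound 10 min, stimulate, read fluorescence.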

[23] = qHTS assay for small molecule agonists of the antioxidant response element (ARE) signaling pathway (AID 651741; active means well fitted activation curve with a large enough effect in the signal ratio; the % refers to the signal ratio; further: potency means the concentration at half of the fitted maximal effect)
Method in brief: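 Stably integrated ARE-beta-lactamase reporter HepG2 cells; 16 h compound incubation, 37 C; LiveBLAzer FRET substrate 2 h at room temperature; fluorescence intensity.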

Estrogen receptor (Homo sapiens), sequence (P03372 whole entry, looked up): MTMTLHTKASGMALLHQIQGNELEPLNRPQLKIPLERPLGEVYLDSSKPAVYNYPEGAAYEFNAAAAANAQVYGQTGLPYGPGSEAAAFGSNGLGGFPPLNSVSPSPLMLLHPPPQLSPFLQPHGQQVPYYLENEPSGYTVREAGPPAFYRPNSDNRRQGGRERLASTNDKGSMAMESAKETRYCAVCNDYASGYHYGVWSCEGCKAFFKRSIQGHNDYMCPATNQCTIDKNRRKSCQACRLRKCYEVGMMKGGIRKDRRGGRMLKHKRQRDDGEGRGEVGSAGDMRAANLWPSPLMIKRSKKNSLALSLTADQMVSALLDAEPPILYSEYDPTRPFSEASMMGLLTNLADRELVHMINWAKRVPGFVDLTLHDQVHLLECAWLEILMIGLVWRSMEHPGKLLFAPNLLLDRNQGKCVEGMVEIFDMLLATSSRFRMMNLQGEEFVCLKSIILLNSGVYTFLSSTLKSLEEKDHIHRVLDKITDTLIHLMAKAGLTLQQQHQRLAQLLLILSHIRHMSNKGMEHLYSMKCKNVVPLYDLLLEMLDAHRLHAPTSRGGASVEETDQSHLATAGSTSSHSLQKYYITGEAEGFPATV
Thyroid hormone receptor beta (Homo sapiens), sequence (P10828 whole entry, looked up): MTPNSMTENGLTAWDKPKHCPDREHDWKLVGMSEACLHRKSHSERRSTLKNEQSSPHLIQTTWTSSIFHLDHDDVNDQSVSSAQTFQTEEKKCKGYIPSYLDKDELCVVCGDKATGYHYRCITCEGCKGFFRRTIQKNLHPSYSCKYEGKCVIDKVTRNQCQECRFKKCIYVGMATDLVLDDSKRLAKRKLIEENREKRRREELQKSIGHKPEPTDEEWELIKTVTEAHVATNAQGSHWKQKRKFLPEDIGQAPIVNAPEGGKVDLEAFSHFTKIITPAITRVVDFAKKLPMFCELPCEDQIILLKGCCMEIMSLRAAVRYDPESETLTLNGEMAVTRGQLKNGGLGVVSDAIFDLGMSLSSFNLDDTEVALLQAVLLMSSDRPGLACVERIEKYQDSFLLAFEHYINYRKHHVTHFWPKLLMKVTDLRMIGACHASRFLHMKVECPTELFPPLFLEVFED
Vitamin D3 receptor (Homo sapiens), sequence (P11473 whole entry, looked up): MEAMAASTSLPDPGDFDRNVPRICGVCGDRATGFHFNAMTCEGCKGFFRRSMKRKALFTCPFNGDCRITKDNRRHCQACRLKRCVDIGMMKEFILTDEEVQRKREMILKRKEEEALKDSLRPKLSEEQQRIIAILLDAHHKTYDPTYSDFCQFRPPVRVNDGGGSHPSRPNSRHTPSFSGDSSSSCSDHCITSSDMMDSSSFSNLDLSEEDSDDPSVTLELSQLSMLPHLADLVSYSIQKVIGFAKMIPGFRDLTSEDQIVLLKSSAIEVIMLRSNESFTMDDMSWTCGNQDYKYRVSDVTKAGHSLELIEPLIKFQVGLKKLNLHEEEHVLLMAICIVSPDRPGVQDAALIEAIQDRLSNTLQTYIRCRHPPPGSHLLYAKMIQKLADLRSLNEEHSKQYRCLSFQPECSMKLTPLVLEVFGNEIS
Bile acid receptor (Homo sapiens), sequence (Q96RI1 whole entry, looked up): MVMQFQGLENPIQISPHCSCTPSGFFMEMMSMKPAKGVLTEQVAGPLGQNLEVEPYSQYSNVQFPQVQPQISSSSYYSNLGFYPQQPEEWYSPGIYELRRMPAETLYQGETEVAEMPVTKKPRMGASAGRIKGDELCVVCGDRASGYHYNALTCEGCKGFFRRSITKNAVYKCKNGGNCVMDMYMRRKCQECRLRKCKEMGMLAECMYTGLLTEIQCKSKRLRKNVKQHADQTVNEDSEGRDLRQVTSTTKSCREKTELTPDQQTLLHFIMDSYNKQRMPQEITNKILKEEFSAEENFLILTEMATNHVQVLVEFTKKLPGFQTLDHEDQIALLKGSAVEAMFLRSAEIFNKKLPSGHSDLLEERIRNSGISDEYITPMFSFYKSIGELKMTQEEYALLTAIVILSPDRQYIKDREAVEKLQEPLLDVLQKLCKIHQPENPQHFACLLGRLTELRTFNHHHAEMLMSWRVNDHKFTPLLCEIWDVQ
Peroxisome proliferator-activated receptor gamma (Homo sapiens), sequence (P37231 whole entry, looked up): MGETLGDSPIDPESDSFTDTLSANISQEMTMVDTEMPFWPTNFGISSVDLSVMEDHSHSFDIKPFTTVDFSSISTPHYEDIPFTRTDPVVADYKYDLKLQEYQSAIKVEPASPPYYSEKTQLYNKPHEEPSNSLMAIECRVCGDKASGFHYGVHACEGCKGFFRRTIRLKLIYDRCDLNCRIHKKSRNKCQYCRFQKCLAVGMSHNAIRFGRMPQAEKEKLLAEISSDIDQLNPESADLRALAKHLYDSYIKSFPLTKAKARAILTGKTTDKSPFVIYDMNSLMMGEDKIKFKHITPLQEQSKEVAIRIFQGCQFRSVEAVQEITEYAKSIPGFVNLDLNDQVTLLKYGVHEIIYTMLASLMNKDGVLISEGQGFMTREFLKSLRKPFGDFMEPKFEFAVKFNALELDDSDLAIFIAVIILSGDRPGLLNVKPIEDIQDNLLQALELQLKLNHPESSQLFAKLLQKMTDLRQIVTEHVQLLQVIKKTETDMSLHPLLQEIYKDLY
Voltage-gated inwardly rectifying potassium channel KCNH2 (Homo sapiens), sequence (Q12809 whole entry, looked up): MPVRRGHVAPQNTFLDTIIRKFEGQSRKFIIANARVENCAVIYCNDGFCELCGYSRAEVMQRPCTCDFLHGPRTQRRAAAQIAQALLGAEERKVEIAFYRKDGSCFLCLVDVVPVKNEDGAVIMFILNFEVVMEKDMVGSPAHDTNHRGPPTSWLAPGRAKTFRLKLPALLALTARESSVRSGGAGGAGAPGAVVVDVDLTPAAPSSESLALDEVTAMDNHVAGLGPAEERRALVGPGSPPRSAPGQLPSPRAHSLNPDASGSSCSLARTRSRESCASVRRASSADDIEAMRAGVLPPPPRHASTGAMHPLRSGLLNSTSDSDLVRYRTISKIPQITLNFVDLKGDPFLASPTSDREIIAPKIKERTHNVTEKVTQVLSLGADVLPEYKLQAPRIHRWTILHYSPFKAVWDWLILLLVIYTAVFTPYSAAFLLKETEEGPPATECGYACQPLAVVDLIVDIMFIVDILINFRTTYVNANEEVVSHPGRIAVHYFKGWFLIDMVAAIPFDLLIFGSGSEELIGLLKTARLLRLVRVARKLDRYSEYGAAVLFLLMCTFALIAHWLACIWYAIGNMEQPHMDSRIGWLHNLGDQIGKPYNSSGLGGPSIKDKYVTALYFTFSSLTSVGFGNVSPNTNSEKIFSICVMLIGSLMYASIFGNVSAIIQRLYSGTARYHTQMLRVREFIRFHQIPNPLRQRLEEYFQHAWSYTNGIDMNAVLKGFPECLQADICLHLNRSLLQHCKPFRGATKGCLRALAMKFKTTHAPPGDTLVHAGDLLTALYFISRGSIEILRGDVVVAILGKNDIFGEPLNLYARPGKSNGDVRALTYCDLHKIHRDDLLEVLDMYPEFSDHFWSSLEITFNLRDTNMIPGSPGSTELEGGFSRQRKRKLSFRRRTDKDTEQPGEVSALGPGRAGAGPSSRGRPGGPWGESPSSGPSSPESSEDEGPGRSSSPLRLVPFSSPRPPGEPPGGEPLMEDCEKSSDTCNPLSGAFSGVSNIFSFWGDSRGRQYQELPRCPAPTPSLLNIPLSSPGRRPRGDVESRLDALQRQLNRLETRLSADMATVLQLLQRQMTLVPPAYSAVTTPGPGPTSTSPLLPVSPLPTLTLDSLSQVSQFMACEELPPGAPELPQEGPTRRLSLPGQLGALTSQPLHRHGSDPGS
Retinoic acid receptor RXR-alpha (Homo sapiens), sequence (P19793 whole entry, looked up): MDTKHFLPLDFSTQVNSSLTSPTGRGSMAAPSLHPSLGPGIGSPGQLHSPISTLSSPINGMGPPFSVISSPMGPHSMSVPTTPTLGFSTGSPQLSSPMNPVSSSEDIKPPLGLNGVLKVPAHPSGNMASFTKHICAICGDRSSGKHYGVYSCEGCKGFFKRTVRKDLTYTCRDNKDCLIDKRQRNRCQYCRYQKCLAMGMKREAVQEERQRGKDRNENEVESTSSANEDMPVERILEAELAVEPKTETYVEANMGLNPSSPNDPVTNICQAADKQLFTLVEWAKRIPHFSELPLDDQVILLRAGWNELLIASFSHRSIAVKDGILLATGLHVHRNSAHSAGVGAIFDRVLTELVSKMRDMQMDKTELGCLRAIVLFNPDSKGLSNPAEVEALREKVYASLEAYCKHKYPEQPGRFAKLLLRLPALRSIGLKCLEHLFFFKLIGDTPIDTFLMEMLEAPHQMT

COc1ccc(/C=C/c2cc(OC)cc(=O)o2)cc1
19.1%: max response [19]
inactive: Potency [1] | Potency [2] | Potency [3] | Potency [4] | Potency [5] | Potency [6] | Potency [7] | Potency [8] | Potency [9] | Potency [10] | outcome [11] | Potency [12] | Potency [13] | outcome [14] | outcome [15] | outcome [16] | outcome [17] | outcome [18] | max response [20] -3.53% | activity change % (negative = inhibition) [21] -10.8% | Potency [22]
active: Potency [23] 1880 nM
